Compounds with a hit are over-represented: about 7.3% of the library has one in this group of screens.
ELG1 genotox: induces genotoxicity in HEK293T cells with luciferase-tagged ELG1; AID 504466; HEK293T ELG1-luciferase reporter, luminescence, 16 h; 1.3% of 330,000 active; Potency, µM (series often up to 46 µM), without a hit: top-dose activity change, positive = activation, actives largely listed as activators; also: % of control where 0% means no effect; nearly all actives have a fitted effect of over 60% in size
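ELG1-luciferase HEK293T cells, 2,000/well; compound pinned in; 16 hr, 37 °C, 5% CO2; ONE-Glo, 30 min RT; luminescence on CCD imager.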
FLuc counter: counter-screen for miR-21 project: firefly luciferase inhibitors or activators | purified FLuc, Km substrates, luminescence inhibition | Potency, µM (doses to about 57.5 µM), for inactives: at the highest dose activity change, negative = inhibition, hits mostly inhibitors | AID 588342 | P08659 | 6.9% of 360,000 active;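 also: plate controls were vehicle for no effect and reference inhibitor for full effect; nearly all actives have a fitted effect of over 55% in size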
Target sequence (P08659 whole entry, looked up): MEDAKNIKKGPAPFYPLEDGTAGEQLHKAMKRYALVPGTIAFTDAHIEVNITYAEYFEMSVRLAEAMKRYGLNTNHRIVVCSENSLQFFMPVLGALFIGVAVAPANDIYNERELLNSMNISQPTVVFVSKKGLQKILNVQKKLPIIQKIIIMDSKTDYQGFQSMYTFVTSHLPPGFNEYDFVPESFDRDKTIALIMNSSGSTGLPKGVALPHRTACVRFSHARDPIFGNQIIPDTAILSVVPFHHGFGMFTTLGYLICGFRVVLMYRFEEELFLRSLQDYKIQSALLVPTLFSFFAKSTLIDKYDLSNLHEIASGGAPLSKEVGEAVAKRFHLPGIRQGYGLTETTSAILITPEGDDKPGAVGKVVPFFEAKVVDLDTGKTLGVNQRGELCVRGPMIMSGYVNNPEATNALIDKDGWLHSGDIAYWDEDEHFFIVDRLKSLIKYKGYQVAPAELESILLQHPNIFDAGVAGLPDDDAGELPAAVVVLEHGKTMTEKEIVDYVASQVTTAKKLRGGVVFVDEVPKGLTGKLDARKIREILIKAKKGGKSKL
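Purified P. pyralis luciferase, 10 nM final, with Km-level 10 uM D-luciferin and 10 uM ATP in 50 mM Tris acetate pH 7.5, 10 mM Mg acetate, 0.01% Tween-20, 0.05% BSA; 6-point qHTS titration about 60 µM downward; luminescence read.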
Rab9 promoter act: activates the Rab9 promoter. 2.8% of 320,000 active. Potency, µM (series often up to 9.22 µM), without a hit: at the highest dose activation, negative = inhibition, hits mostly activators. Huh7 Rab9 promoter-luciferase reporter, luminescence, 24 h; also: % of control where 0% means no effect; nearly all actives have a fitted effect of over 60% in size
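Luminescence read-out: Huh7 cells stably expressing Rab9-luciferase, treated 24 h with compound at 37 °C, then lysed with luciferase reagent for 10 min at ambient before reading.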
SMN2 splice enh: increases expression of the SMN2 splice variant | 2.8% of 210,000 active | HEK293 SMN2-luciferase splicing reporter, luminescence, 30-36 h | AID 1458 | Potency, µM (titrated, usually from 46.1 µM), without a hit: at the highest dose activity change, positive = activation, usual class: activators; also: % of control where 0% means no effect; nearly all actives have a fitted effect of over 55% in size
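qHTS luciferase splicing reporter: luminescence rises when SMN2 exon 7 is included in transfected HEK293 cells. Compound exposure lasted 30-36 h at 37C, with 4.5 mM final sodium butyrate as control, followed by a ONE-Glo read.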
uPA generation: inhibitors of cell surface uPA generation. cell surface uPA generation assay, qHTS. Potency, µM (doses to about 38.3 µM), without a hit: at the top dose activity change, negative = inhibition, most hits filed as inhibitors. 0.31% of 330,000 active; active = well fitted inhibition curve with a large enough effect; inconclusive = small, poorly fitted or top-dose-only effect; inactive = no such curve, though single readings can be large or run the other way; tested in mouse RAW 264.7 cells; also: % is scaled to controls: 0 for no effect and ±100 for the full control effect; nearly all actives have a fitted effect of over 55% in size
NPC1 prom act: activates the NPC1 promoter; Potency, µM (top dose mostly 9.22 µM), for the others: at the highest dose activation, actives largely listed as activators; 2.4% of 320,000 active; Huh7 NPC1 promoter luciferase reporter, 24 h; also: % of control where 0% means no effect; nearly all actives have a fitted effect of over 60% in size
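Luminescence read-out of NPC1 promoter-driven luciferase in stably transfected Huh7 cells; compounds delivered in DMSO and left 24 h at 37C, 5% CO2, qHTS titration format.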
* hit, by the source's call; [ ] = another dose, or the depositor's remark. Unless noted, calls follow the shape of the dose curve; as a rule, active = well fitted curve in the direction sought with a large enough effect; inconclusive = small, poorly fitted or top-dose-only effect, or another doubt; inactive = no such curve, though single readings can be large; an effect the other way counts as inactive or inconclusive. Potency is read from the fitted curve at half-maximal effect.

For COc1cccc(/C=C2\Oc3cc(OCC(=O)N4CCCC4)ccc3C2=O)c1OC the results were ELG1 genotox 2%, FLuc counter 9.5µM*, Rab9 promoter act -1%, uPA generation 5% and NPC1 prom act -3%.
O=C(/C=C/c1cccs1)Nc1ccc([N+](=O)[O-])cc1 was read as ELG1 genotox 11%, FLuc counter inconclusive, Rab9 promoter act inconclusive, SMN2 splice enh inconclusive, uPA generation 1% and NPC1 prom act 23%.
`COc1ccccc1NS(=O)(=O)c1cccc(C(=O)N2CCCCCCC2)c1` gave ELG1 genotox 0%, FLuc counter 3%, Rab9 promoter act -3%, uPA generation -4% and NPC1 prom act -2%.
Screening O=C(Nc1cccc([N+](=O)[O-])c1)c1ccc(CN2CCOCC2)cc1 returned ELG1 genotox 7%, FLuc counter 17µM*, Rab9 promoter act 24%, uPA generation -1% and NPC1 prom act 22%.
O=C(O)c1ccc(N/N=C/C=C/c2ccc([N+](=O)[O-])o2)cc1 was read as ELG1 genotox 1%, FLuc counter 17µM*, Rab9 promoter act 16%, uPA generation -8% and NPC1 prom act -2%.
For C[C@@H]1C[C@](C)(C(=O)c2ccco2)C=C1c1ccco1 the results were SMN2 splice enh 2%.
Screening C=CCN=C1NN=C(c2cc(C)n(CC=C)c2C)CS1 returned ELG1 genotox inconclusive, FLuc counter 0.34µM*, Rab9 promoter act -13%, SMN2 splice enh -54%, uPA generation -7% and NPC1 prom act -4%.
For Cn1c(-c2ccccc2)n[nH]c1=S the results were ELG1 genotox -1%, FLuc counter -1%, Rab9 promoter act 1%, uPA generation 0% and NPC1 prom act -1%.
`COc1ccc(C(=O)N/N=C/C(Br)=C/c2ccccc2)cc1` gave ELG1 genotox -2%, FLuc counter 3µM*, Rab9 promoter act 19%, SMN2 splice enh 11%, uPA generation -4% and NPC1 prom act 9%.
Screening O=C(CCC1CCCC1)NCCS(=O)(=O)N1CCN(c2ccccc2)CC1 returned ELG1 genotox -3%, FLuc counter -1%, Rab9 promoter act -6%, uPA generation 7% and NPC1 prom act -2%.
Cc1ccc(OCC(=O)Nc2ccc(OCc3cc(=O)n4ccsc4n3)cc2)cc1C was read as FLuc counter 3% and SMN2 splice enh -9%.
`Nc1nc(Nc2ccc(Cl)cc2)nc2ccccc12` gave ELG1 genotox inconclusive, FLuc counter 0.43µM*, Rab9 promoter act 0.5µM*, uPA generation -12% and NPC1 prom act 0.63µM*.
COc1ccc(CNC(=O)C(C)n2ccc3cc(S(=O)(=O)N4CCCC4)ccc32)cc1OC (centres undefined) was read as FLuc counter 4%.
Cn1cc(CNC(=O)c2cnn3c2NC(=C2CC2)C=C3C(F)F)cn1 was read as FLuc counter 0%.
Screening CCOC(=O)c1nn(-c2ccccc2)cc1O returned ELG1 genotox inconclusive, FLuc counter inconclusive, Rab9 promoter act inconclusive, uPA generation -13% and NPC1 prom act inconclusive.
For CNC(=S)N1CCN(c2nc(-c3ccc(Cl)cc3)cs2)CC1 the results were ELG1 genotox 4%, FLuc counter inconclusive, Rab9 promoter act -1%, uPA generation -10% and NPC1 prom act -6%.
Screening CC1=C(c2ccc(C)c(C)c2)S(=O)(=O)N(Cc2ccc(C(=O)NC(C)c3ccccc3)cc2)C1=O (centres undefined) returned FLuc counter 0%.
`COc1ccc(OCC(=O)NCc2ccc3c(c2)CCN3C(=O)c2cccc(C)c2)cc1` gave FLuc counter -16%.
COc1ccccc1NC(=O)c1cc2c(=O)n(Cc3cccs3)ccc2nc1C was read as FLuc counter -4%.
Screening Cc1ccc(C(=O)n2cnc3ccccc32)cc1C returned ELG1 genotox 0%, FLuc counter 12µM*, Rab9 promoter act 8%, uPA generation -5% and NPC1 prom act -2%.
`Cc1onc(-c2ccccc2)c1C(=O)Nc1nc(-c2ccccc2)cs1` gave ELG1 genotox inconclusive, FLuc counter 19µM*, Rab9 promoter act inconclusive, SMN2 splice enh inconclusive, uPA generation 0% and NPC1 prom act 12%.
Screening COc1cc(/C=C2\SC(=S)N(c3cccnc3)C2=O)ccc1O returned ELG1 genotox 1%, FLuc counter -7%, Rab9 promoter act -2%, uPA generation 0% and NPC1 prom act -3%.
Cc1ccc(Nc2ncnc3c2nc2n3CCCC2)c(Br)c1 was read as FLuc counter 3.8µM*.
For Fc1ccc(CSc2ncnc3scc(-c4ccccc4)c23)cc1 the results were ELG1 genotox 4%, FLuc counter 0%, Rab9 promoter act 1%, SMN2 splice enh -3%[1.84 µM], uPA generation 7% and NPC1 prom act -2%.
`CC(=O)c1c(C)[nH]c(C(=O)Nc2ccc(C)cc2Br)c1C` gave ELG1 genotox inconclusive, FLuc counter inconclusive, Rab9 promoter act 0.89µM*, uPA generation -3% and NPC1 prom act 3.5µM*.
`c1ccc(N=Nc2ccc3cccccc2-3)cc1` gave uPA generation -4%.
For CN1CCN(C(CNC(=O)C(=O)Nc2ccccc2)c2ccc3c(c2)OCO3)CC1 (centres undefined) the results were FLuc counter -1%.
c1ccc(COc2ccc(Nc3ncnc4nc[nH]c34)cc2)cc1 was read as ELG1 genotox inconclusive, FLuc counter 11µM*, Rab9 promoter act inconclusive, SMN2 splice enh 0%, uPA generation inconclusive and NPC1 prom act inconclusive.
COc1ccc2oc(-c3cccc(NC(=O)c4sc5c([N+](=O)[O-])cccc5c4Cl)c3)nc2c1 was read as FLuc counter -4% and SMN2 splice enh 9%.
Screening O=C(Nc1ccc(Cl)cc1Cl)c1cc2ccccc2o1 returned ELG1 genotox inconclusive, FLuc counter 0.95µM*, Rab9 promoter act 1.6µM*, uPA generation -2% and NPC1 prom act 1.4µM*.
For CCOc1ccc2[nH]cc(C(=O)NCc3ccccc3)c(=O)c2c1 the results were ELG1 genotox -2%, FLuc counter -9%, Rab9 promoter act -2%, uPA generation inconclusive and NPC1 prom act -4%.

Screening results: PubChem BioAssay, National Center for Advancing Translational Sciences (NCATS)
